Bioassay records from PubChem.
In the library only some 3.5% were active in any assay of this set; here they are far more common.
MITF inh = MITF inhibitors, primary screen, biochemical, AlphaScreen, human | Microphthalmia-associated transcription factor (Homo sapiens), O75030 | AlphaScreen MITF homodimerization, bead proximity signal | inhibition, % at 2.6 µM | actives 0.91% (n = 650,000) | AID 1259374, 2018; in the data active = inhibition above about 50%
Target sequence (O75030 whole entry, looked up): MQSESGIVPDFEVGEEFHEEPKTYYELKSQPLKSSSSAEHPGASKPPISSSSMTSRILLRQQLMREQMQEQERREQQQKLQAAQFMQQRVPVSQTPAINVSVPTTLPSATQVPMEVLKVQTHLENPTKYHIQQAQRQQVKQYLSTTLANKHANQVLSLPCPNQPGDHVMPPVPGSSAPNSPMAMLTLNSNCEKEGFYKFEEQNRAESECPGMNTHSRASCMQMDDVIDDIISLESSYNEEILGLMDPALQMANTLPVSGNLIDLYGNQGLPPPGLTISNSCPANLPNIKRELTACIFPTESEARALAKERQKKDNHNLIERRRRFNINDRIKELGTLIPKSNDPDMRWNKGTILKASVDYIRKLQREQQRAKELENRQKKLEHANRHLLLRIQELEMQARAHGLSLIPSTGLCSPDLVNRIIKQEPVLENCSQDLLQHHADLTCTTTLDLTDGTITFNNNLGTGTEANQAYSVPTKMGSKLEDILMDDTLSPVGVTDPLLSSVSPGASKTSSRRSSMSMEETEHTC
GPR151 activ = activators of human GPR151, primary screen, cell-based, PathHunter beta-arrestin, luminescence. AID 1508602, 2020. actives 1% (n = 650,000). PathHunter beta-arrestin GPR151 cells. G-protein coupled receptor 151 (Homo sapiens), Q8TDV0. activation, % at 11.2 µM; in the data active = activation above about 4.9%
TEAD-YAP inh = TEAD-YAP interaction inhibition, primary screen, TEAD-YAP interaction inhibitor project, luminescence, HEK-TIYL cells; TEAD-Gal4/YAP UAS-luciferase luminescence; inhibition, % at 9.12 µM; actives 1.4% (n = 640,000); AID 1259422, 2018; in the data active = inhibition above about 32%
FBW7 activator = FBW7 E3 ligase activators, primary screen, biochemical, AlphaScreen, human | AlphaScreen FBW7–phospho-cyclin E peptide binding, activator screen | normalized activity (activation), % at 26.1 µM | actives 0.13% (n = 650,000); in the data active = normalized activity above about 1.9%;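 note: purified mutant Fbw7 with reduced substrate affinity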
MITF inh conf = MITF inhibitors, retest of hits, confirmation, biochemical, AlphaScreen, triplicate | shares compounds with MITF inh | actives 16% (n = 4,700) | inhibition, % at 2.6 µM | AlphaScreen MITF homodimerization, biotin/His-MITF beads;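 active = inhibition above a cutoff derived from the DMSO control wells, cut at about 28% in these data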;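 note: inhibitors lower the bead chemiluminescence by keeping MITF from dimerizing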
AlphaScreen DR = AlphaScreen optical interference compounds, dose response, counter-screen, biochemical, HTS; IC50, µM; actives 6% (n = 480); AlphaScreen optical interference counterscreen, cell-free; shares compounds with MITF inh; call rule not given here
AlphaScreen intf2 = AlphaScreen optical interference compounds, counter-screen for MITF inhibitor project, biochemical, triplicate; shares compounds with MITF inh; LysRS AlphaScreen counterscreen, signal interference; inhibition, % at 2.6 µM; actives 7.6% (n = 4,700);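 active = inhibition above a cutoff derived from the DMSO control wells, cut at about 30% in these data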
GPR151 conf act = GPR151 activators, triplicate retest, confirmation, cell-based, PathHunter beta-arrestin, luminescence. GPR151 PathHunter beta-arrestin cells, 90 min; % of EA-reagent control over plate median. shares compounds with GPR151 activ. activation, % at 11.2 µM. AID 1508609, 2020. 6,700 tested, under 10 active;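 active = mean percent activation across replicates above the confirmation screen cutoff of 4.91%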
GPR119 ag = GPR119 activators in beta-arrestin cells, counter-screen for GPR151 activator project, cell-based, PathHunter beta-arrestin, luminescence, triplicate | shares compounds with GPR151 activ | 90 min; 0 = compound-well median, 100 = enzyme-acceptor control | actives 0.3% (n = 6,700) | activation, % at 11.2 µM | AID 1508611, 2020;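 active = mean percent activation in the counterscreen above 29.09%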;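 note: counterscreen on off-target GPR119 to flag nonselective hits from the GPR151 activator screen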
Large screens that a line does not name were inactive (follow-up assays come after a bar, where shown).

Cc1ccc(NS(=O)(=O)c2ccc(-n3cccn3)cc2)cc1C	none
COc1ccc(C(=O)N(Cc2nc(-c3ccc(C)cc3)no2)C(C)C)cc1[N+](=O)[O-]	MITF inh 55 | MITF inh conf inactive | AlphaScreen intf2 inactive
CCn1ccnc1CN1CCN(Cc2cccc(OC)c2)C(CCO)C1 (stereo not drawn)	MITF inh 52.9, GPR151 activ 17.6 | MITF inh conf 28.4 | AlphaScreen DR inactive | AlphaScreen intf2 inactive | GPR151 conf act inactive | GPR119 ag inactive
CCN1CCN(CCOc2ccc(Cl)c(C)c2C)CC1	MITF inh 75.0, GPR151 activ 7.7 | MITF inh conf inactive | AlphaScreen intf2 inactive | GPR151 conf act inactive | GPR119 ag inactive
Cn1cccc1CN1CCN(C2CCCC2)CC1	MITF inh 70 | MITF inh conf inactive | AlphaScreen intf2 inactive
Nc1nc(SCC(=O)Nc2cc([N+](=O)[O-])ccc2F)n[nH]1	MITF inh 50.9 | MITF inh conf inactive | AlphaScreen intf2 inactive
C=CCC1(CC=C)CCCCN1C(=O)CC1C(=O)NCCN1Cc1ccoc1 (stereo not drawn)	MITF inh 79.7, GPR151 activ 6.4 | MITF inh conf inactive | AlphaScreen intf2 inactive | GPR151 conf act inactive | GPR119 ag inactive
N#Cc1nc(COc2ccccc2Cl)oc1NCCCn1ccnc1	MITF inh 96.2, GPR151 activ 18.5 | MITF inh conf inactive | AlphaScreen intf2 inactive | GPR151 conf act inactive | GPR119 ag inactive
COc1ccc(S(=O)(=O)N(CCc2ccccc2)CC(=O)Nc2ccc(Cl)cc2)cc1	none
Cc1cc(-c2ccc(/C=c3\sc4nc5ccccc5n4c3=O)o2)c([N+](=O)[O-])cc1C	none
CC(C)Cn1c(=O)c2sccc2n2c(CCCC(=O)O)nnc12	none
COc1cc(CN2CCN(Cc3ccc(Br)cc3)CC2)cc(OC)c1	MITF inh 81.6, GPR151 activ 6.1 | MITF inh conf inactive | AlphaScreen intf2 inactive | GPR151 conf act inactive | GPR119 ag inactive
COc1ccc(C2(C(=O)N3CCC[C@H](Cn4nc(-c5cccs5)ccc4=O)C3)CC2)cc1	none
COc1ccc(OC)c(CN2CCC(C(=O)N(C)Cc3ccccc3)CC2)c1	none
Clc1cccc(CN2CCOCC2)c1Cl	MITF inh 60.0, GPR151 activ 9.9 | MITF inh conf inactive | AlphaScreen intf2 inactive | GPR151 conf act inactive | GPR119 ag inactive
Cc1ccc(C2=CC(c3ccc(C)cc3)n3ncnc3N2)cc1 (stereo not drawn)	none
Cc1ccc(/C=C(\NC(=O)c2ccccc2)C(=O)NC2CCCCC2)o1	none
Cc1cc(C(=O)CSc2nc(N)cc(=O)[nH]2)c(C)n1Cc1cccs1	none
Cc1n[nH]c(=O)nc1N/N=C/c1ccc(O)cc1	none
CCN1CCN(CC#CCOc2ccccc2OC)CC1	MITF inh 82.1, GPR151 activ 9.7 | MITF inh conf inactive | AlphaScreen intf2 inactive | GPR151 conf act inactive | GPR119 ag inactive
Brc1c(OCCCN2CCNCC2)ccc2ccccc12	MITF inh 55.7, GPR151 activ 17.5 | MITF inh conf inactive | AlphaScreen intf2 inactive | GPR151 conf act inactive | GPR119 ag inactive
COc1ccc(CN2CCN(Cc3cc(OC)cc(OC)c3)CC2)cc1	MITF inh 77.1, GPR151 activ 17.3 | MITF inh conf inactive | AlphaScreen intf2 inactive | GPR151 conf act inactive | GPR119 ag inactive
